Test results taken from the supplement of paper PMC8728848.
The full list was thinned out, with the strongest signals kept by preference.

How the values were obtained:
Assay in all cases: glycan array binding signal (z-score within array); higher = stronger binding
Conditions in all cases: glycan notation: IUPAC condensed, linker removed
[1] = molecular target: GlcNAc(a1-4)Gal(b1-4)GalNAc
Outline: (§1)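 The binding signal is a Z-score computed within each array. Data were drawn from 3228 arrays in the Consortium for Functional Glycomics database, restricted to those with a known protein sequence. Scores were averaged over arrays of the same protein sequence at different concentrations or buffers, and over linkers, and negative values can be taken as non-binding.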

[2] = molecular target: GlcNAc(b1-3)Gal(b1-4)GlcNAc(b1-3)Gal(b1-4)GlcNAc(b1-2)[GlcNAc(b1-3)Gal(b1-4)GlcNAc(b1-3)Gal(b1-4)GlcNAc(b1-6)]Man(a1-6)[GlcNAc(b1-3)Gal(b1-4)GlcNAc(b1-3)Gal(b1-4)GlcNAc(b1-2)Man(a1-3)]Man(b1-4)GlcNAc(b1-4)[Fuc(a1-6)]GlcNAc
Outline: as §1

[3] = molecular target: Man(a1-2)Man(a1-2)Man(a1-3)Man
Outline: as §1

[4] = molecular target: Man(a1-2)Man(a1-3)[Man(a1-6)]Man(a1-6)[Man(a1-2)Man(a1-3)]Man(b1-4)GlcNAc(b1-4)GlcNAc
Outline: as §1

[5] = molecular target: Man(a1-6)Man
Outline: as §1

[6] = molecular target: Neu5Ac(a2-3)Gal(b1-3)GlcNAc(b1-2)Man
Outline: as §1

[7] = molecular target: Neu5Ac(a2-3)Gal(b1-3)GlcNAc(b1-2)Man(a1-3)[GlcNAc(b1-4)][Neu5Ac(a2-3)Gal(b1-3)GlcNAc(b1-2)Man(a1-6)]Man(b1-4)GlcNAc(b1-4)GlcNAc
Outline: as §1

[8] = molecular target: Neu5Ac(a2-3)Gal(b1-3)GlcNAc(b1-6)GalNAc
Outline: as §1

[9] = molecular target: Neu5Ac(a2-3)Gal(b1-3)GlcNAc6S
Outline: as §1

[10] = molecular target: Neu5Ac(a2-3)Gal(b1-3)[Neu5Ac(a2-6)]GalNAc
Outline: as §1

[11] = molecular target: Neu5Ac(a2-3)Gal(b1-3)[Neu5Ac(a2-6)]GlcNAc(b1-3)[Fuc(a1-3)[Gal(b1-4)]GlcNAc(b1-6)]Gal(b1-4)Glc
Outline: as §1

[12] = molecular target: Neu5Ac(a2-3)Gal(b1-4)Glc
Outline: as §1

[13] = molecular target: Neu5Ac(a2-3)Gal(b1-4)GlcNAc(b1-2)[Neu5Ac(a2-3)Gal(b1-4)GlcNAc(b1-6)]Man(a1-6)[Neu5Ac(a2-3)Gal(b1-4)GlcNAc(b1-2)Man(a1-3)][GlcNAc(b1-4)]Man(b1-4)GlcNAc(b1-4)GlcNAc
Outline: as §1

[14] = molecular target: Neu5Ac(a2-3)Gal(b1-4)GlcNAc(b1-3)Gal(b1-4)GlcNAc
Outline: as §1

[15] = molecular target: Neu5Ac(a2-3)Gal(b1-4)GlcNAc(b1-3)[Neu5Ac(a2-3)Gal(b1-4)GlcNAc(b1-6)]GalNAc
Outline: as §1

[16] = molecular target: Neu5Ac(a2-3)Gal(b1-4)GlcNAc(b1-6)[Gal(b1-3)]GalNAc
Outline: as §1

[17] = molecular target: Neu5Ac(a2-6)Gal
Outline: as §1

[18] = molecular target: Neu5Ac(a2-6)Gal(b1-4)Glc
Outline: as §1

[19] = molecular target: Neu5Ac(a2-6)Gal(b1-4)GlcNAc
Outline: as §1

[20] = molecular target: Neu5Ac(a2-6)Gal(b1-4)GlcNAc(b1-2)[Neu5Ac(a2-6)Gal(b1-4)GlcNAc(b1-6)]Man(a1-6)[Neu5Ac(a2-6)Gal(b1-4)GlcNAc(b1-2)Man(a1-3)][GlcNAc(b1-4)]Man(b1-4)GlcNAc(b1-4)GlcNAc
Outline: as §1

[21] = molecular target: Neu5Ac(a2-6)Gal(b1-4)GlcNAc(b1-3)GalNAc
Outline: as §1

[22] = molecular target: Neu5Ac(a2-6)GalNAc(b1-4)GlcNAc
Outline: as §1

[23] = molecular target: Neu5Ac(a2-8)Neu5Ac(a2-3)Gal(b1-4)Glc
Outline: as §1

[24] = molecular target: Neu5Ac(a2-8)Neu5Ac(a2-3)Gal(b1-4)GlcNAc
Outline: as §1

[25] = molecular target: Neu5Ac(a2-8)Neu5Ac(a2-8)Neu5Ac(a2-8)Neu5Ac(a2-3)[GalNAc(b1-4)]Gal(b1-4)Glc
Outline: as §1

[26] = molecular target: Neu5Ac9Ac(a2-3)Gal(b1-3)GlcNAc
Outline: as §1

[27] = molecular target: Neu5Gc(a2-3)Gal(b1-3)[Fuc(a1-4)]GlcNAc
Outline: as §1

[28] = molecular target: Neu5Gc(a2-3)Gal(b1-4)GlcNAc(b1-3)Gal(b1-4)GlcNAc(b1-2)Man(a1-3)[Neu5Gc(a2-3)Gal(b1-4)GlcNAc(b1-3)Gal(b1-4)GlcNAc(b1-2)Man(a1-6)]Man(b1-4)GlcNAc(b1-4)GlcNAc
Outline: as §1

[29] = molecular target: Neu5Gc(a2-6)GalNAc
Outline: as §1

[30] = molecular target: Neu5Gc(a2-8)Neu5Gc(a2-3)Gal(b1-4)GlcNAc(b1-3)Gal(b1-4)GlcNAc
Outline: as §1

B1: Arath Fbox LD (Arabidopsis thaliana) (protein)
chain: EFSVWLEKASGKRCLMLSAMNLSIIWGDNPQYWQWIPIPESRFEKVAKLRDVCWFEIRGRTNTRVLSPRTRYSAYIVFKGVDKCYGFQNVAIEAAVGVVGQEPSRRLICFSEAIRRGRRNVVKPKQREDGWMEIELGEFFNDGGIMDNDEIEMSALETKQLNRKCGLIIQGIEIRPAKILAAASFLEQKLISEEDLNSAVDHHHHHH
glycan array binding signal (z-score) [1]: 0.26 | glycan array binding signal (z-score) [2]: 0.126 | glycan array binding signal (z-score) [3]: -0.56 | glycan array binding signal (z-score) [4]: -0.337 | glycan array binding signal (z-score) [5]: 2.7 | glycan array binding signal (z-score) [6]: 2.03 | glycan array binding signal (z-score) [7]: -0.462 | glycan array binding signal (z-score) [8]: -0.64 | glycan array binding signal (z-score) [9]: -0.302 | glycan array binding signal (z-score) [10]: -0.264 | glycan array binding signal (z-score) [11]: -0.662 | glycan array binding signal (z-score) [12]: -0.473 | glycan array binding signal (z-score) [13]: -0.407 | glycan array binding signal (z-score) [14]: -0.587 | glycan array binding signal (z-score) [15]: -0.595 | glycan array binding signal (z-score) [16]: -0.599 | glycan array binding signal (z-score) [17]: 2.83 | glycan array binding signal (z-score) [18]: 0.791 | glycan array binding signal (z-score) [19]: -0.052 | glycan array binding signal (z-score) [20]: 0.015 | glycan array binding signal (z-score) [21]: -0.324 | glycan array binding signal (z-score) [22]: -0.53 | glycan array binding signal (z-score) [23]: -0.516 | glycan array binding signal (z-score) [24]: -0.254 | glycan array binding signal (z-score) [25]: 0.508 | glycan array binding signal (z-score) [26]: 3.71 | glycan array binding signal (z-score) [27]: -0.502 | glycan array binding signal (z-score) [28]: -0.554 | glycan array binding signal (z-score) [29]: -0.28 | glycan array binding signal (z-score) [30]: -0.404
